A number with no mark means an inactive call.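 The calls were made as follows: active = mean tau seeding fluorescence area under 1% of vehicle, meaning inhibition above a set limit; inactive = the rest.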

Inhibition data for twelve molecules are collected here from PubChem BioAssay AID2061166 (Soto Lab, Mitchell Center for Alzheimers Disease and …, 2025).

The target of the assay is Microtubule-associated protein tau (Homo sapiens) (UniProt P10636). The experiment in a line: inhibitors of seeded tau aggregation, primary screen, biochemical, seed amplification, ThT fluorescence (AID 2061166). The conditions noted are these: Recombinant tau seeded by AD brain, ThT fluorescence AUC; at 100 µM; hits give high values.
Sequence of Microtubule-associated protein tau (Homo sapiens) (P10636 whole entry, looked up): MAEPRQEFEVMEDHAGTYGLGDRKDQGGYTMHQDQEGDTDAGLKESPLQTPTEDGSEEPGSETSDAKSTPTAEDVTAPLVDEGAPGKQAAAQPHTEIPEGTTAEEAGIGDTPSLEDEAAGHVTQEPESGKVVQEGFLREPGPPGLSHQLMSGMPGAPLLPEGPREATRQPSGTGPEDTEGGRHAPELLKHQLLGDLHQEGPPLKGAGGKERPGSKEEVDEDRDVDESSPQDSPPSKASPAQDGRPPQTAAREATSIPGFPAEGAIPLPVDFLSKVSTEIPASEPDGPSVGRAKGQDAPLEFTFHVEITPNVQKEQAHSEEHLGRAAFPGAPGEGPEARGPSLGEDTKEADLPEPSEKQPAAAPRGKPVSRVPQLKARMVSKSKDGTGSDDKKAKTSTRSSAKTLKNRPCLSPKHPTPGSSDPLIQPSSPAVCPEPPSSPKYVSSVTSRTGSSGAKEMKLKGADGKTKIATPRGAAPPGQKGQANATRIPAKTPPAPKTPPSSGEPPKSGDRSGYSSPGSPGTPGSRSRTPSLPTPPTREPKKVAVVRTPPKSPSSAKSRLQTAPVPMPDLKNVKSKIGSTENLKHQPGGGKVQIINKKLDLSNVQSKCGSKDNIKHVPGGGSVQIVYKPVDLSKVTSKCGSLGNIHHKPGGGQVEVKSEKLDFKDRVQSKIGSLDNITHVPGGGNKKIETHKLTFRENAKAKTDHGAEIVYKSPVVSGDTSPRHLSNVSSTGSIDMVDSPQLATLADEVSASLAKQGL
As for `Cn1cc(C2=C(c3cn(C4CCN(Cc5ccccn5)CC4)c4ccccc34)C(=O)NC2=O)c2ccccc21`, the inhibition (usually the share of the control response that was lost under treatment) is 18.6%.

Consider `O=C1C=C2C=CC3CC2(O1)C1CCCCN31` (configuration not stated), for which the inhibition is 17%.

With `O=c1c2ccccc2[se]n1-c1ccccc1`, the inhibition was 51.6%.

Consider `Cn1c(CCCC(=O)O)nc2cc(N(CCCl)CCCl)ccc21`, for which the inhibition is 48%.

Consider `COc1ccc(C(=O)O)cc1OC`, for which the inhibition is 11.4%.

With `CNC(=O)Oc1cccc2ccccc12`, the inhibition was 63.7%.

As for `COc1ccc(C(CN(C)C)C2(O)CCCCC2)cc1` (configuration not stated), the inhibition was 40.8%.

As for `Cc1cccc(C(C)c2cnc[nH]2)c1C` (configuration not stated), the inhibition is 17.4%.

In the case of `O=C(CS(=O)C(c1ccccc1)c1ccccc1)NO` (configuration not stated), the inhibition is 7.82%.

`c1cncc(C2=NCCC2)c1`: the inhibition is 32.6%.

Take `COc1ccc2c(c1)[nH]c1c(C)nccc12`: the inhibition was 35.5%.

With `COc1ccc2c3c([nH]c2c1)C(C)=NCC3`, the inhibition was 11.8%.
